Assay in all cases: NCI-60 one-dose screen, 48 h (100 = growth as untreated, 0 = no growth, -100 = all killed)
Holding throughout (conditions): 10 µM unless noted

For assay [1], the system named is HCT-15 colon.
For assay [2], the system named is HT29 colon.
The test system of assay [3] is SNB-75 CNS.
Assay [4] concerns SNB-19 CNS.
Assay [5] concerns U251 CNS.
Assay [6] concerns PC-3 prostate.
The subject of assay [7] is SK-MEL-5 melanoma.
Assay [8] concerns UACC-62 melanoma.
Assay [9] has as its system LOX IMVI melanoma.
Assay [10] concerns SK-MEL-28 melanoma.
Assay [11] relates to SK-MEL-2 melanoma.
The subject of assay [12] is EKVX NSCLC.
Assay [13] concerns SN12C renal.
For assay [14], the system named is UO-31 renal.
For assay [15], the system named is TK-10 renal.
Assay [16] deals with ACHN renal.
Assay [17] relates to CAKI-1 renal.
The test system of assay [18] is HL-60(TB) leukemia.
Assay [19] concerns CCRF-CEM leukemia.
In assay [20] the test system is A498 renal.

Values joined by “and” are separate entries in the source; they are usually repeats but may differ in a detail not shown here. Identical values can stand only once. The panel holds about 83,000 compounds, 20% with a hit somewhere; the sample as a whole holds those more often.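 Single-dose data. Exposure time 48 hours. Values below 10 considered active.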 Unmarked numbers belong to inactive results. Active and inactive are the calls of the source.

On to `O=[P+](O)c1cccnc1`, for which the growth in assay [1] was 106%; in assay [2] it was 93.7%; in assay [3], 94.3%; in assay [4], 106%; in [5], 99.6%; in [6], 96.7%. In addition, the growth in assay [7] is 102%; in [8], 103%; in [9], 98.1%; in assay [10], 106%; in assay [11] it was 106%; in [12] it was 101%. Also, the growth in assay [13] is 102%; in [14] it was 91.5%; in assay [15] it was 103%; in assay [16], 110%; in assay [17], 102%; in [18] it was 107%. The growth in [19] is 98.3%.
Turning to `O=CC1(c2ccccc2)CCN(Cc2ccccc2)CC1`, the growth in assay [1] is 103%; in assay [2], 107%; in assay [3], 102%; in assay [4], 109%; in assay [5] it was 101%; in assay [6], 98.1%. Besides, the growth was 110% in [7]; 105% in assay [8]; 82.8% in [9]; 112% in [10]; 117% in [11]; 101% in [12]. The growth was 107% in assay [13]; 83.9% in assay [14]; 115% in assay [15]; 112% in assay [16]; 97.9% in assay [17]; 97.8% in assay [18]. Besides, the growth in assay [19] is 102%.
`O=C(O)CNCP(=O)(O)O`: the growth in assay [1] was 123%; in assay [2], 98.6%; in [3], 96.5%; in [4] it was 123%; in [5] it was 98.3%; in assay [6], 106%. The growth in [7] is 111%; in assay [8] it was 105%; in assay [9], 95.7%; in [10], 120%; in assay [11], 98.5%; in assay [12] it was 106%. Also, the growth was 101% in [13]; 108% in assay [15]; 123% in assay [16]; 100% in assay [17]; 117% in assay [20]; 95.8% in [18]. The growth in assay [19] was 90.9%.
Take `Cc1cc(N)ccc1N`: the growth in assay [1] was 105%; in [2], 109%; in assay [3] it was 92.3%; in [4], 102%; in [5] it was 93.2%; in assay [6], 87.6%. Besides, the growth is 97.2% in assay [7]; 103% in assay [8]; 98.3% in assay [9]; 107% in [10]; 104% in assay [11]; 95.7% in assay [13]. Further, the growth in assay [14] is 88.7%; in [15] it was 126%; in [16], 97%; in assay [17], 97.9%; in assay [20], 79.2%; in assay [18], 100%.
As for `CC[C@@H](C)C(=O)O[C@H]1[C@H](O)[C@H]2[C@@H](CN3C[C@@H](C)CC[C@H]3[C@@]2(C)O)[C@@H]2C[C@]34O[C@]5(O)[C@@H](OC(=O)[C@@](C)(O)CC)CC[C@@]3(C)[C@@H]5[C@@H](OC(C)=O)[C@@H](OC(C)=O)[C@H]4[C@@]21O`, the growth was 109% in assay [1]; 112% in [2]; 79.8% in assay [3]; 100% in assay [4]; 91.8% in assay [5]; 75.8% in [6]. In addition, the growth in assay [7] was 86.6%; in assay [8], 96.1%; in assay [9], 92.8%; in assay [10], 105%; in assay [11], 103%; in assay [12], 93.7%. In addition, the growth in assay [13] was 97.1%; in [15], 106%; in [16], 101%; in assay [17] it was 100%; in assay [20] it was 102%; in [18], 92.4%. Besides, in [19], the growth was 99.9%.
As to `CC12CCC3C(CCC4CC(O)CCC43C)C1CCC2=O` (configuration not stated), the growth in assay [1] was 91.4%; in assay [2], 102%; in [3], 109%; in [4], 112%; in assay [5], 95.9%; in assay [6], 99.6%. Besides, the growth was 101% in assay [7]; 98.9% in assay [8]; 92% in [9]; 189% in assay [10]; 91.7% in assay [11]; 73.4% in assay [12]. Moreover, the growth was 102% in [13]; 108% in assay [15]; 109% in [16]; 81.5% in assay [17]; 162% in assay [20]; 92.3% in assay [18]. Also, the growth in assay [19] was 107%.
In the case of `NC(N)=NC(N)=Nc1ccc(Cl)cc1`, the growth in assay [1] is 108%; in assay [2], 97.8%; in assay [3], 77.1%; in assay [4], 105%; in assay [5], 113%; in [6] it was 89.5%. In addition, the growth in [7] was 108%; in [8] it was 111%; in [9], 110%; in assay [10], 98.9%; in [11], 111%; in [12], 93%. Besides, the growth was 103% in assay [13]; 95.2% in assay [14]; 115% in assay [15]; 93.9% in [16]; 48.4% in assay [18]; 89.7% in assay [19].
With `O=[N+]([O-])c1cc(Br)c(O)c(Br)c1`, the growth in assay [1] was 100%; in assay [2], 95.6%; in [3] it was 102%; in [4], 102%; in assay [5], 99.8%; in [6], 96.7%. Moreover, the growth was 98% in assay [7]; 105% in assay [8]; 101% in [9]; 120% in assay [10]; 108% in [11]; 106% in assay [13]. For the same compound, the growth in assay [14] is 87.5%; in assay [15], 100%; in [16], 118%; in assay [17], 108%; in assay [20], 70.1%; in [18], 119%. Further, the growth in [19] was 100%.
For the compound `CC[C@H](C)[C@H](NC(=O)c1cnccn1)C(=O)N(C)[C@H](C[C@@H](OC(C)=O)c1nc(C(=O)N[C@@H](Cc2ccccc2)C[C@H](C)C(=O)OC)cs1)C(C)C`, the growth is 6.99% (active) in assay [1]; -5.79% (active) in assay [2]; 15% in [3]; 31.9% in assay [4]; 10.3% in assay [5]; 21.7% in [6]. Also, the growth in [7] is 0.869% (active); in [8], 34.2%; in assay [9], 17.5%; in assay [10] it was 59.2%; in assay [11] it was 31.3%; in assay [12] it was 43.9%. The growth in [13] was 43.6%; in [15], 48.2%; in assay [16], 45.3%; in assay [17], 29.4%; in [20], -7.33% (active); in assay [18], -43.7% (active).
As for `ClCc1ccc(Cl)c(Cl)c1`, the growth in assay [1] is 98.6%; in [2], 109%; in assay [3], 104%; in [4], 96.6%; in [5] it was 100%; in assay [6] it was 91.9%. Besides, the growth in assay [7] is 92.2%; in assay [8], 97.9%; in [9], 104%; in [10], 111%; in [13], 97.9%; in [14], 91.2%. The growth is 96.8% in assay [16]; 109% in assay [17]; 95.5% in [20]; 105% in assay [18]; 96.3% in assay [19].
In the case of `O=C(NCCCN1CC1)Nc1cccc2ccccc12`, the growth in [1] was 106% and 100%; in assay [2] it was 83.9%; in assay [3] it was 105% and 102%; in assay [4], 88.5% and 95%; in [5], 87% and 86.6%; in assay [6] it was 87.8% and 89.7%. Moreover, the growth in [7] was 107% and 93.3%; in assay [8], 98% and 105%; in [9], 95.6% and 78.4%; in assay [10] it was 107% and 115%; in [11] it was 97.1% and 97.9%; in assay [12], 109% and 103%. Besides, the growth in assay [13] is 94.4% and 97.5%; in assay [14], 97.7% and 83.7%; in assay [15], 103% and 93.3%; in assay [16], 93% and 87.6%; in assay [17], 95.8% and 85.1%; in assay [18], 107%. Moreover, in assay [19], the growth was 108% and 86.3%.
On to `N#CC(N)c1ccccc1` (configuration not stated), for which the growth is 104% in [1]; 111% in assay [2]; 97.4% in assay [3]; 105% in assay [4]; 105% in [5]; 104% in [6]. In addition, the growth is 101% in assay [7]; 99.5% in assay [8]; 101% in assay [9]; 113% in assay [10]; 122% in assay [11]; 104% in [13]. The growth in assay [14] is 86.3%; in [15], 109%; in assay [16], 105%; in [17], 102%; in assay [18], 102%.
Regarding `CC12CCC3C4CCC(=O)C=C4CCC3C1CC1CC(=O)OC12` (configuration not stated), the growth in [1] was 112%; in assay [2], 90.9%; in assay [3] it was 92.3%; in [4], 94.6%; in [5] it was 97.1%; in assay [6], 87.1%. Moreover, the growth is 99.2% in assay [7]; 97.2% in assay [8]; 90.7% in assay [9]; 108% in [10]; 104% in [11]; 110% in assay [12]. Besides, the growth in assay [13] was 93.8%; in [15], 89.8%; in assay [16] it was 103%; in assay [17] it was 102%; in assay [20] it was 98.9%; in assay [18], 105%.
`O=[N+]([O-])c1cc(Cl)c(Cl)cc1Cl`: the growth in assay [1] was 104% and 108%; in [2] it was 124% and 111%; in assay [3] it was 93.8% and 121%; in assay [4] it was 101% and 131%; in assay [5], 93.4% and 102%; in assay [6], 96.1% and 102%. Moreover, the growth was 123% and 105% in [7]; 91.4% and 115% in [8]; 96.5% and 98.4% in [9]; 115% and 124% in assay [10]; 143% and 119% in assay [11]; 106% and 113% in assay [12]. Also, the growth in [13] was 94.6% and 108%; in [15], 120%; in [16] it was 104% and 109%; in assay [17] it was 100% and 107%; in assay [20], 104%; in [18] it was 114%.

These data come from PubChem BioAssay (NCI).
